The text below walks through data of PubChem BioAssay (NCATS).

Results filed as inconclusive are left out. Unmarked numbers belong to inactive results. Activity calls are given as the source filed them. Calls come from the whole dose curve; as a rule, active = well fitted inhibition curve with a large enough effect; inconclusive = small, poorly fitted or top-dose-only effect; inactive = flat fitted curve, though single readings scatter.
Potency is the fitted concentration of half-maximal effect.

The first assay concerns CP291. Description: qHTS profiling for inhibitors of Plasmodium falciparum proliferation (AID 504749).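 For activity, negative = inhibition: 0% = DMSO vehicle and full inhibition = artemisinin control.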 Note: nearly all actives have a fitted effect of over 60% in size. The following applies: P. falciparum in erythrocytes, SYBR Green DNA, 72 h; series mostly up to 28.7 µM; activity, negative = inhibition: at the top concentration. The gist of the method:
(§1)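 P. falciparum-infected erythrocytes (0.3% parasitemia, 2.5% hematocrit final) were exposed to compounds for 72 h at 37 C in 5% CO2, then lysed with SYBR Green buffer overnight at room temperature; parasite DNA fluorescence was normalized to artemisinin and DMSO controls.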
A general note: Quantitative high-throughput screening tests each substance at several concentrations.
`NCC(=O)CCC(=O)O`: the “activity, negative = inhibition” value is 0.182%.

For the compound `COc1ccc2[nH]c(S(=O)Cc3ncc(C)c(OC)c3C)nc2n1` (centres undefined), the “activity, negative = inhibition” value was -0.438%.

Take `CC(CN1c2ccccc2Sc2ccccc21)N(C)C` (centres undefined): the “activity, negative = inhibition” value is 0.559%.

With `OCc1cc(C(O)CNCCCCCCOCCCCc2ccccc2)ccc1O` (centres undefined), the “activity, negative = inhibition” value is -19.6%.

In the case of `NC1CCN(c2cccc(Cl)n2)CC1`, the “activity, negative = inhibition” value is -20.9%.

In the case of `C#CCN(C)Cc1ccccc1`, the “activity, negative = inhibition” value is -0.436% [at 12.8 µM].

In the case of `CCOC(CN1CCN(CC(C)C(=O)c2ccccc2)CC1)c1ccccc1` (centres undefined), the “activity, negative = inhibition” value is -20%.

As for `c1ccc(CN(CC2=NCCN2)c2ccccc2)cc1`, the “activity, negative = inhibition” value is -19.7%.

With `CC(C(O)c1ccc(O)cc1)N1CCC(Cc2ccccc2)CC1` (centres undefined), the Potency was 16.9 µM (active).

Turning to `CNCCCC1c2ccccc2C=Cc2ccccc21`, the “activity, negative = inhibition” value is -17.1% [at 12.8 µM].

For the compound `CCCn1cnc2c1c(=O)n(CCCCC(C)=O)c(=O)n2C`, the “activity, negative = inhibition” value is -9.73%.

Consider `CN1CCN(C2Cc3ccccc3Sc3ccc(Cl)cc32)CC1` (centres undefined), for which the “activity, negative = inhibition” value was -12.5%.

For a further assay, the system named is CP297. The description is as above. The conditions noted are these: P. falciparum in erythrocytes, SYBR Green DNA, 72 h; series mostly up to 28.7 µM; activity, negative = inhibition: at the top concentration. The gist of the method:
as §1
In the case of `CNCCC(Oc1ccc(C(F)(F)F)cc1)c1ccccc1` (centres undefined), the “activity, negative = inhibition” value is -19.7%.

Regarding `OCc1cc(C(O)CNCCCCCCOCCCCc2ccccc2)ccc1O` (centres undefined), the “activity, negative = inhibition” value was -20.1%.

For the compound `O=C1c2c(O)cccc2Cc2cccc(O)c21`, the “activity, negative = inhibition” value was 3.62%.

On to `CN(C)CCN(Cc1ccccc1)c1ccccn1`, for which the “activity, negative = inhibition” value was -21.6%.

In the case of `CCCCN1CCCC[C@H]1C(=O)Nc1c(C)cccc1C`, the “activity, negative = inhibition” value was -14.1%.

Consider `Cc1ccc2nc(N)[nH]c(=O)c2c1Sc1ccncc1`, for which the “activity, negative = inhibition” value is -9.21%.

On to `CN1CCCCC1CCN1c2ccccc2Sc2ccc(S(C)=O)cc21` (centres undefined), for which the “activity, negative = inhibition” value is -15.1%.

On to `CC(C)(C)C(=O)C(Oc1ccc(Cl)cc1)n1ccnc1` (centres undefined), for which the Potency was 16.9 µM (active).

As for `CNCCCC1c2ccccc2C=Cc2ccccc21`, the “activity, negative = inhibition” value was -6.84% [at 12.8 µM].

For the compound `CCCn1cnc2c1c(=O)n(CCCCC(C)=O)c(=O)n2C`, the “activity, negative = inhibition” value is 6.37%.

Take `CCOc1nc2cccc(C(=O)O)c2n1Cc1ccc(-c2ccccc2-c2nn[nH]n2)cc1`: the “activity, negative = inhibition” value is -13.7%.

For the next assay, the system named is CP305. Described as above. The following applies: P. falciparum in erythrocytes, SYBR Green DNA, 72 h; series mostly up to 28.7 µM; activity, negative = inhibition: at the top concentration. The gist of the method:
as §1
Regarding `NCC(=O)CCC(=O)O`, the “activity, negative = inhibition” value is -0.94%.

As for `COc1ccc2[nH]c(S(=O)Cc3ncc(C)c(OC)c3C)nc2n1` (centres undefined), the “activity, negative = inhibition” value is -2.65%.

For the compound `OCc1cc(C(O)CNCCCCCCOCCCCc2ccccc2)ccc1O` (centres undefined), the “activity, negative = inhibition” value was -16.7%.

For the compound `NC1CCN(c2cccc(Cl)n2)CC1`, the “activity, negative = inhibition” value is -11.8%.

With `C#CCN(C)Cc1ccccc1`, the “activity, negative = inhibition” value was 2.96% [at 12.8 µM].

For the compound `CCOC(CN1CCN(CC(C)C(=O)c2ccccc2)CC1)c1ccccc1` (centres undefined), the “activity, negative = inhibition” value is -15%.

As for `O=C1c2c(O)cccc2Cc2cccc(O)c21`, the “activity, negative = inhibition” value was -0.613%.

As to `CCCCN1CCCC[C@H]1C(=O)Nc1c(C)cccc1C`, the “activity, negative = inhibition” value is -15.5%.

As to `CC(C(O)c1ccc(O)cc1)N1CCC(Cc2ccccc2)CC1` (centres undefined), the Potency is 15.1 µM (active).

Turning to `CNCCCC1c2ccccc2C=Cc2ccccc21`, the “activity, negative = inhibition” value was -15.9% [at 12.8 µM].

`CN1CCC[C@@H]1Cc1c[nH]c2ccc(CCS(=O)(=O)c3ccccc3)cc12`: the “activity, negative = inhibition” value was -25.3%.

For the compound `CCCn1cnc2c1c(=O)n(CCCCC(C)=O)c(=O)n2C`, the “activity, negative = inhibition” value was -0.4%.

For `Cc1c(O)cccc1C(=O)N[C@@H](CSc1ccccc1)[C@H](O)CN1C[C@H]2CCCC[C@H]2C[C@H]1C(=O)NC(C)(C)C`, the “activity, negative = inhibition” value was -17.1%.

Turning to `CN1CCN(C2Cc3ccccc3Sc3ccc(Cl)cc32)CC1` (centres undefined), the “activity, negative = inhibition” value was -18.4%.

With `CCOc1nc2cccc(C(=O)O)c2n1Cc1ccc(-c2ccccc2-c2nn[nH]n2)cc1`, the “activity, negative = inhibition” value is -14.7%.

For the next assay, the system named is CP315. The assay is described as above. The conditions noted are these: P. falciparum in erythrocytes, SYBR Green DNA, 72 h; series mostly up to 28.7 µM; activity, negative = inhibition: at the top concentration. A digest of the protocol:
as §1
Take `NCC(=O)CCC(=O)O`: the “activity, negative = inhibition” value is -1.58%.

For the compound `COc1ccc2[nH]c(S(=O)Cc3ncc(C)c(OC)c3C)nc2n1` (centres undefined), the “activity, negative = inhibition” value was -3.86%.

With `CNCCC(Oc1ccc(C(F)(F)F)cc1)c1ccccc1` (centres undefined), the “activity, negative = inhibition” value is -6.66%.

For the compound `CN(C)CCCN1c2ccccc2Sc2ccc(Cl)cc21`, the “activity, negative = inhibition” value is -16.1%.

For the compound `CC(CN1c2ccccc2Sc2ccccc21)N(C)C` (centres undefined), the “activity, negative = inhibition” value was -6.69%.

As to `OCc1cc(C(O)CNCCCCCCOCCCCc2ccccc2)ccc1O` (centres undefined), the “activity, negative = inhibition” value is -0.109%.

For the compound `NC1CCN(c2cccc(Cl)n2)CC1`, the “activity, negative = inhibition” value was -10.1%.

With `CNC(=O)Oc1ccc2c(c1)[C@]1(C)CCN(C)[C@@H]1N2C`, the “activity, negative = inhibition” value was -19.5%.

Consider `C#CCN(C)Cc1ccccc1`, for which the “activity, negative = inhibition” value is -2.71% [at 12.8 µM].

Turning to `CCOC(CN1CCN(CC(C)C(=O)c2ccccc2)CC1)c1ccccc1` (centres undefined), the “activity, negative = inhibition” value was -0.172%.

As for `NC(=O)N/N=C/c1ccc([N+](=O)[O-])o1`, the “activity, negative = inhibition” value is -11.5%.

In the case of `O=C1c2c(O)cccc2Cc2cccc(O)c21`, the “activity, negative = inhibition” value was -1.43%.

With `c1ccc(CN(CC2=NCCN2)c2ccccc2)cc1`, the “activity, negative = inhibition” value was -11.9%.

In the case of `[Cl][In]([Cl])[Cl]`, the “activity, negative = inhibition” value was -1.85%.

On to `CSc1ccc2c(c1)C(N1CCN(C)CC1)Cc1ccccc1S2` (centres undefined), for which the “activity, negative = inhibition” value was -12.7%.

Turning to `CN(C)CCN(Cc1ccccc1)c1ccccn1`, the “activity, negative = inhibition” value was -8.38%.

For `CCCCN1CCCC[C@H]1C(=O)Nc1c(C)cccc1C`, the “activity, negative = inhibition” value was -1.55%.

In the case of `Cc1ccc2nc(N)[nH]c(=O)c2c1Sc1ccncc1`, the “activity, negative = inhibition” value was -6.91%.

As to `CN1CCCCC1CCN1c2ccccc2Sc2ccc(S(C)=O)cc21` (centres undefined), the “activity, negative = inhibition” value is -9.39%.

Turning to `CCN(CC)CCNC(=O)c1c(C)[nH]c(/C=C2\C(=O)Nc3ccc(F)cc32)c1C`, the Potency was 10.7 µM (active).

For `CCN(CC)CCNC(C(=O)OCCC(C)C)c1ccccc1` (centres undefined), the “activity, negative = inhibition” value is -8.56%.

Consider `CNCCCC1c2ccccc2C=Cc2ccccc21`, for which the “activity, negative = inhibition” value is -9.86% [at 12.8 µM].

Regarding `CN1CCC[C@@H]1Cc1c[nH]c2ccc(CCS(=O)(=O)c3ccccc3)cc12`, the “activity, negative = inhibition” value was -9.44%.

For the compound `CCCn1cnc2c1c(=O)n(CCCCC(C)=O)c(=O)n2C`, the “activity, negative = inhibition” value was 1.36%.

Turning to `CN1CCN(C2Cc3ccccc3Sc3ccc(Cl)cc32)CC1` (centres undefined), the “activity, negative = inhibition” value is -13.8%.

As for `CCOc1nc2cccc(C(=O)O)c2n1Cc1ccc(-c2ccccc2-c2nn[nH]n2)cc1`, the “activity, negative = inhibition” value was -4.24%.
